Screening data (PubChem BioAssay)
ELG1 repair inh = blocks ELG1-dependent DNA repair in HEK293T cells; 330,000 tested, 2.3% active; HEK293T ELG1-luciferase reporter, luminescence, 16 h; DNA damage induced by 5-fluorouridine; Potency, µM (highest dose often 46.1 µM), for the others: at the top dose activity change, negative = inhibition, most hits filed as inhibitors; also: nearly all actives have a fitted effect of over 55% in size
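Step one: seed 2,000 cells per well. Step two: pin-transfer compound or DMSO alongside 5-fluorouridine. Step three: incubate 16 hr, 37 °C, 5% CO2. Step four: add ONE-Glo, wait 30 min, read luminescence.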
Gal4-VP16 FLuc = counter-screen for ROR gamma inhibitors: Gal4-VP16 reporter; AID 2546; Drosophila S2 Gal4-VP16 UAS-luciferase, luminescence, 20 h; Potency, µM (highest dose often 53.6 µM), inactives show at the top dose activity, negative = inhibition, actives largely listed as inhibitors; 310,000 tested, 3.5% active;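 also: Gal4-VP16 expression switched on by copper sulfate through the metallothionein promoter; nearly all actives have a fitted effect of over 50% in size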
ALOX12 inh = ALOX12 (human) lipoxygenase inhibition; P18054; purified 12hLO, xylenol orange hydroperoxide absorbance; Potency, µM (doses to about 108 µM), for inactives: at the highest dose activity change, negative = inhibition, hits mostly inhibitors; 580,000 tested, 1.1% active; AID 1671190
Target sequence (P18054 whole entry, looked up): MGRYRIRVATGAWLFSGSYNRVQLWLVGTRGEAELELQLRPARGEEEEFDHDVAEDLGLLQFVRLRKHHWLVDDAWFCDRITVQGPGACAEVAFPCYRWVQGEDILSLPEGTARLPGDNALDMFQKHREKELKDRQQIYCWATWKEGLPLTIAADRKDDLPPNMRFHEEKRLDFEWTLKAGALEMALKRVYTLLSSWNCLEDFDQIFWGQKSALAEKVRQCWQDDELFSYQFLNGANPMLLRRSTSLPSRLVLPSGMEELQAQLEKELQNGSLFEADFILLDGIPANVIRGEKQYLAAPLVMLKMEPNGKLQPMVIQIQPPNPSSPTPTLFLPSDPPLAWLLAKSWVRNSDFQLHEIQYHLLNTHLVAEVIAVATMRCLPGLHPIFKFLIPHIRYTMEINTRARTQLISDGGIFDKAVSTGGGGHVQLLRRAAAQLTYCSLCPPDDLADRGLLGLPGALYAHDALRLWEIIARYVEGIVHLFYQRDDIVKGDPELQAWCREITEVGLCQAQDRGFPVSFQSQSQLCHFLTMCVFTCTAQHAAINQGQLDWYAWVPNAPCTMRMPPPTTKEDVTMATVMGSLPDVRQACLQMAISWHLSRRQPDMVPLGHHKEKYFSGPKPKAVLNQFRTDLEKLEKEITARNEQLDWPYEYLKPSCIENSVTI
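Purified human 12hLO (150 nM final) in 25 mM Hepes, 0.01% Triton X-100, pH 7.0 was preincubated 15 min at room temperature with compound. Then 40 uM arachidonic acid was added, 30 min. Hydroperoxide was read by Fe-XO absorbance ratio 573/405 nm.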
RORgamma inh = ROR gamma (mouse) transcription inhibition; AID 2551; P51450; 310,000 tested, 5.4% active; Drosophila S2 Gal4-RORgamma UAS-luciferase reporter, 20 h; Potency, µM (top dose mostly 53.6 µM), for inactives: top-dose activity change, negative = inhibition, usual class: inhibitors; also: nearly all actives have a fitted effect of over 60% in size
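Drosophila Schneider cells stably carrying a metallothionein-driven Gal4 DBD–ROR gamma fusion and a UAS-Photinus luciferase reporter were exposed to compound for 1 hr, then induced with copper sulfate (700 uM final) for 20 hr at ambient temperature before luminescence reading.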
TDP1 cell noCPT = qHTS for Inhibitors of human tyrosyl-DNA phosphodiesterase 1 (TDP1): qHTS in cells in absence of CPT; 420,000 tested, 15% active; Potency, µM (highest dose often 46.2 µM), for the others: at the top dose activity change, negative = growth inhibition, usual class: inhibitors; DT40 Tdp1-/- hTDP1 cells, no CPT, ATP luminescence, 48 h; also: nearly all actives have a fitted effect of over 55% in size
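Seeded 400 DT40-hTDP1 cells/well (vehicle DMSO, no 20 nM CPT); pinned compounds; ≥48 hr at 37 °C; CellTiter-Glo luminescence as viability measure.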
TDP1 cell CPT = growth inhibition of DT40 Tdp1-/-;hTDP1 cells with camptothecin (screen for TDP1 inhibitors) | 420,000 tested, 12% active | Potency, µM (series often up to 46.2 µM), without a hit: at the highest dose activity change, negative = growth inhibition, usual class: inhibitors | chicken DT40 Tdp1-/-;hTDP1 cells + 20 nM CPT, ATP luminescence, 48 h; also: nearly all actives have a fitted effect of over 55% in size
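Chicken DT40 Tdp1-/- cells stably complemented with human TDP1 were seeded at 400 cells/well in medium containing 20 nM camptothecin, exposed to pin-transferred compounds, and grown at 37 °C for at least 48 hr. Viability was read as ATP luminescence.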
Starred values were filed as active, the others as inactive; ? = inconclusive; · = no result given. In the library only some 15% were active in any assay of this set; here they are far more common. Calls follow the shape of the dose curve; as a rule, active = well fitted curve in the direction sought with a large enough effect; inconclusive = small, poorly fitted or top-dose-only effect, or another doubt; inactive = no such curve, though single readings can be large; an effect the other way counts as inactive or inconclusive. % is scaled to controls: 0 for no effect and ±100 for the full control effect; potency is read from the fitted curve at half-maximal effect.

SMILES	ELG1 repair inh	Gal4-VP16 FLuc	ALOX12 inh	RORgamma inh	TDP1 cell noCPT	TDP1 cell CPT
CCSc1nc(N2CCCCC2)c2c(c1C#N)CCCC2	-3.2%	-1.8%	0.7%	-3.2%	16.4µM*	?
N#Cc1cccc(NC(=O)N2CC[C@@]3(CCCN(C(=O)c4cccc(F)c4)C3)C2)c1	·	-3.8%	?	-3.8%	20.6µM*	-24.7%
CS(=O)(=O)Nc1cccc(C(=O)CC2(O)C(=O)Nc3ccc(Br)cc32)c1 (configuration not stated)	-10.0%	0.3%	0.0%	4.8%	20.6µM*	?
CN1CCCCCC(O)c2cc(C(=O)NCCc3c[nH]c4ccccc34)ccc21 (configuration not stated)	·	·	14.3%	·	·	·
COC(=O)CC1Oc2ccc(Cl)cc2-n2cc(-c3ccc(F)cc3)nc21 (configuration not stated)	·	·	-21.5%	·	-18.0%	-14.3%
Cc1ccccc1Nc1c(-c2cccc(O)c2)nc2cnccn12	·	·	-6.7%	·	·	·
Cc1[nH]n(-c2ccccc2)c(=O)c1/C=N\NC(=O)C1COc2ccccc2O1 (configuration not stated)	?	1.12µM*	?	0.794µM*	5.17µM*	3.26µM*
O=C(c1ccccn1)N1CCC(N2C(=O)C(O)C23CCCCC3)CC1 (configuration not stated)	·	·	56.7%	·	·	·
CC(C)c1ccc(/C=N/NC(=O)c2ccc(-n3cnnn3)cc2)cc1	?	·	-1.1%	·	11.6µM*	?
